This is an account of results in PubChem BioAssay AID588689 (Southern Research Specialized Biocontainment Screening …, 2011).

In all, about 340,000 compounds went through this assay and about 1,000 (0.29%) were called active. Cut-off read from the data, not from the text of the source: inconclusive = inhibition above about 29% without an active follow-up result; inactive = below that. The list is a sample of the results. Measured potencies and affinities stand elsewhere.

The experiment has as its target Genome polyprotein (Dengue virus type 2 (strain 16681-PDK53)) (UniProt P29991). In words: Dengue-2 NS5 methyltransferase inhibitors, primary screen, biochemical, confirmation dose response (AID 588689). The settings on record: Dengue-2 NS5 methyltransferase capping enzyme assay, at 25 µM, stronger effect = higher value.
[1] abbreviates: measured here: pilot screen replicate inhibition.

On to `O=C(O)c1cnc(-c2ccccc2)nc1Sc1ccc(Cl)cc1Cl`, for which the inhibition was 4.03% (inactive).

Turning to `Cc1cccc(C2=NN(c3ccccc3)[C@@H](C(=O)N3CCOC3=O)[C@@H]2C)c1`, the inhibition was -1.32% (inactive). Further, the inhibition under setting [1] was determined as 4.88%.

Take `CCOC(=O)c1cc(=O)nc(N)s1`: the inhibition is -4.03% (inactive).

For the compound `O=C(COc1ccc([N+](=O)[O-])cc1)NCC(c1cccs1)N1CCOCC1` (centres undefined), the inhibition was 4.32% (inactive).

In the case of `CC(C)(C)OC(=O)N1CCC(CC2CC(c3ccccc3)=NO2)(C(=O)O)CC1` (centres undefined), the inhibition was -3.93% (inactive).

For `O=S(=O)(Nc1ccccc1N1CCCCC1)c1ccccc1`, the inhibition was 1.3% (inactive).

Turning to `S=C(Nc1ccc(Br)cc1Cl)N1CCCC1`, the inhibition was -2.6% (inactive).

As for `COc1ccc(C2=CC(=O)C[C@H](c3ccc(OC)c(OC)c3)C2)cn1`, the inhibition was -0.4% (inactive).

Regarding `O=C(O)CN1CCN(Cc2cccc(Cl)c2)C1=O`, the inhibition was -1.31% (inactive).

For the compound `CCCC(C1=C(O)CC(C)(C)CC1=O)C1C(=O)CC(C)(C)CC1=O` (centres undefined), the inhibition was -11.2% (inactive).

For `CC1(C)CC(=O)C(CC2=C(O)CC(C)(C)CC2=O)C(=O)C1`, the inhibition is -33.8% (inactive).

On to `CC(C)c1cc(C(=O)NCc2cccnc2)no1`, for which the inhibition was 1.6% (inactive).

As to `O=C(NNc1ccccc1[N+](=O)[O-])Nc1ccccc1`, the inhibition is -1.39% (inactive).

With `COc1cc(NC(=O)CSc2ncnc3sc4c(c23)CCCC4)c(C(=O)O)cc1OC`, the inhibition was -3.33% (inactive).

Regarding `CC1CCc2c(sc3ncnc(SCC(=O)Nc4ccc(C(=O)O)cc4)c23)C1` (centres undefined), the inhibition was -4.98% (inactive).

For `COCCNC(=O)C(=O)c1c(-c2ccccc2)[nH]c2ccccc12`, the inhibition is 1.52% (inactive).

Consider `O=C(Nc1ccc(S(=O)(=O)N2CCOCC2)cc1)c1ccc2c(c1)S(=O)(=O)c1ccccc1C2=O`, for which the inhibition was -4.52% (inactive).

With `O=C(Nc1cc(S(=O)(=O)N2CCOCC2)ccc1N1CCCC1)c1ccc2c(c1)S(=O)(=O)c1ccccc1C2=O`, the inhibition is -7.41% (inactive).

As for `COCc1nc(-c2cc(Br)ccc2OC)no1`, the inhibition was -4.06% (inactive).

In the case of `CCn1c(O)c(C=Nc2ccccc2)oc1=S`, the inhibition was -8.34% (inactive).

As to `Cc1nc2ccc(NC(=O)c3ccc([N+](=O)[O-])cc3[N+](=O)[O-])cc2s1`, the inhibition was -5.18% (inactive).

With `Cc1nc2ccc(NC(=O)c3ccc(Cl)c([N+](=O)[O-])c3)cc2s1`, the inhibition is -4.44% (inactive).

On to `COc1cccc(NC(=S)N2CCC(c3ccc(C)cc3)C2)c1` (centres undefined), for which the inhibition is -1.96% (inactive).

As to `COc1ccc(CCNC(=O)c2nnn(CC(=O)Nc3c(C)cc(C)cc3C)c2N)cc1OC`, the inhibition is -7.1% (inactive).

Consider `COc1cc(NC(=O)c2ccc(COCC(F)(F)F)o2)cc(OC)c1OC`, for which the inhibition is 0% (inactive).

`COc1cc(C(O)C(=O)O)ccc1O` (centres undefined): the inhibition is -7.33% (inactive).

Turning to `COc1cc(C(C2C(=O)CC(C)(C)CC2=O)C2C(=O)CC(C)(C)CC2=O)ccc1OC(C)=O`, the inhibition is -2.35% (inactive).

In the case of `COc1ccc(NC(=O)c2ccc(COCC(F)(F)F)cc2)cc1OC`, the inhibition is -2.91% (inactive).

As for `CC1(C)CC(=O)C(C(c2ccccc2F)C2C(=O)CC(C)(C)CC2=O)C(=O)C1`, the inhibition was 22.6% (inactive).

Take `CCOc1ccc(CC(=O)C2C(=O)CC(C)(C)CC2=O)cc1OCC`: the inhibition was -13.1% (inactive).

`COc1ccc(N2C(=O)CC(C)(C)CC2=O)cc1OC`: the inhibition is 0% (inactive).

As for `O=C(/C=C1\SC(=O)NC1=O)Nc1ccc(F)cc1`, the inhibition is 0% (inactive).

For the compound `Cc1cc(Br)ccc1NC(=O)CNC(=O)CSc1n[nH]c(N)n1`, the inhibition is -4.68% (inactive).

Take `O=C(COC(=O)c1cc(Cl)ccc1O)Nc1cc(C(F)(F)F)ccc1N1CCOCC1`: the inhibition is -3.11% (inactive).

Take `CCCN1Cc2cccc(C(=O)NCCc3cccc(C)c3)c2C1=O`: the inhibition is 3.25% (inactive).

For `COc1cc(NC2=CC(=O)CC(C)(C)C2)cc(OC)c1OC`, the inhibition is 1.61% (inactive).

As to `COc1cc(C2CC(=O)OC3=C2C(=O)CC(C)(C)C3)cc(OC)c1OC` (centres undefined), the inhibition was 2.26% (inactive).

For the compound `CCOc1ccc(S(=O)(=O)NC(C)(C)C)cc1-c1nc2c(C(C)(C)C)nn(C)c2c(=O)[nH]1`, the inhibition was -2.73% (inactive).

Regarding `Cc1cc[n+](-c2ccccc2)c2ccccc12`, the inhibition was -10.7% (inactive).

As to `O=C(CSCc1c(F)cccc1Cl)NCc1ccco1`, the inhibition was -1.37% (inactive).

With `CCN(CC)S(=O)(=O)c1ccc(C(=O)NCC2CCCCC2)cc1`, the inhibition is 2.49% (inactive).

In the case of `O=C(Nc1ccc(F)cc1)c1cc2cc(Cl)ccc2[nH]1`, the inhibition is 1.32% (inactive).

Consider `COc1ccc(-c2ccc(SCC(=O)N3CC(=O)Nc4ccccc43)nn2)cc1`, for which the inhibition is -4.15% (inactive).

Turning to `CCn1cc(/C=C/C(=O)NCc2c(C)nn(C)c2C)cn1`, the inhibition was -7.26% (inactive).

Consider `O=C1NC(=O)/C(=C/c2cccc(O)c2)N1`, for which the inhibition is 1.96% (inactive).

As for `Cc1ccc(OCCN2C(=O)c3ccccc3C2=O)c(C)c1`, the inhibition was 1.61% (inactive).

In the case of `COc1ccccc1OCCCOc1cccc(/C=C2\SC(=O)NC2=O)c1`, the inhibition is -1.96% (inactive). For the same compound, the inhibition under setting [1] came out at 6.37%.

`C(=N\n1cnnc1)/c1cccc(OCCOc2ccccc2)c1`: the inhibition was -9.55% (inactive).

For `O=C1NC(=S)N/C1=C/c1ccc2ccccc2c1`, the inhibition was 5.93% (inactive). In addition, under setting [1], the inhibition was found to be 2.73%.

Take `O=C1NC(=S)S/C1=C\c1ccc2ccccc2c1`: the inhibition was -15.5% (inactive).

Consider `CNC(=O)NC(=O)CSc1nc2cc(C(=O)OC)ccc2c(=O)n1-c1ccccc1`, for which the inhibition is -2.77% (inactive).

For the compound `COc1ccc2nc(C)cc(SCC(NC(C)=O)C(=O)OC(C)C)c2c1` (centres undefined), the inhibition was 0.78% (inactive).

For `COc1ccccc1C(=O)Nc1ncc2c(n1)CC(c1ccco1)CC2=O` (centres undefined), the inhibition is -1.36% (inactive).

In the case of `O=C(NCc1ccccn1)c1cc(S(=O)(=O)N2CCCCCC2)ccc1Cl`, the inhibition is 1.3% (inactive).

In the case of `COc1cc(C(=O)O/N=C2\C=CC(=O)C(C)=C2)cc(OC)c1OC`, the inhibition was -39% (inactive).

`Oc1ccc(/C=N/N2CCN(C3c4ccccc4-c4ccccc43)CC2)cc1`: the inhibition is -2.06% (inactive).

For the compound `COc1ccc(OC)c2c1CCC2=O`, the inhibition was 0% (inactive).

`COc1ccc(N)c2c1C(=O)c1ccccc1C2=O`: the inhibition was -1.95% (inactive).

Consider `CCOc1ccc(S(=O)(=O)N2CCCCC2)cc1NC(=O)C1COc2ccccc2O1` (centres undefined), for which the inhibition is 1.45% (inactive).

Consider `O=C(NCc1ccccc1)c1cnc(Cl)c(Cl)c1`, for which the inhibition was -7.44% (inactive).

Consider `COC(=O)c1ccc(COc2cccnc2[N+](=O)[O-])cc1`, for which the inhibition is 0% (inactive).
